EPAC1 agonist – activates human EPAC1 exchange factor. O95398. EPAC1 agonist qHTS, biochemical assay; response scale: 100% = response to 6.5 mM cAMP. Potency, µM (series often up to 154 µM), hits mostly activators. actives 0.073% (n = 360,000); further: nearly all actives have a fitted effect of over 60% in size
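Multi-concentration qHTS readout: loss of Rap1B-bound BODIPY-GDP fluorescence driven by 100 nM EPAC1 with excess GDP (50 uM), monitored kinetically at room temperature; agonist response expressed relative to 6.5 mM cAMP.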
TRPML1 agonist – activates the human TRPML1 channel; activation, % (concentration not given with the values); TRPML1-expressing cells, Ca2+ dye fluorescence, FDSS; actives 0.12% (n = 410,000); Q9GZU1; in the data active means activation above about 50%; inconclusive means mostly about 30% to 49%
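Tetracycline-induced TRPML1-DL cells are seeded and incubated overnight before loading with a no-wash Ca2+ dye and quencher. Agonist activity is taken from the 110 s fluorescence read following compound pin-transfer on an FDSS, before EC80 54-4 challenge.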
EPAC2 antagonist – antagonists of human EPAC2; Q8WZA2; EPAC2 GEF exchange of Rap1B-BODIPY-GDP, fluorescence; Potency, µM (top dose mostly 114 µM), usual class: inhibitors; actives 0.18% (n = 360,000); further: nearly all actives have a fitted effect of over 45% in size
Target sequence (Q8WZA2 whole entry, looked up): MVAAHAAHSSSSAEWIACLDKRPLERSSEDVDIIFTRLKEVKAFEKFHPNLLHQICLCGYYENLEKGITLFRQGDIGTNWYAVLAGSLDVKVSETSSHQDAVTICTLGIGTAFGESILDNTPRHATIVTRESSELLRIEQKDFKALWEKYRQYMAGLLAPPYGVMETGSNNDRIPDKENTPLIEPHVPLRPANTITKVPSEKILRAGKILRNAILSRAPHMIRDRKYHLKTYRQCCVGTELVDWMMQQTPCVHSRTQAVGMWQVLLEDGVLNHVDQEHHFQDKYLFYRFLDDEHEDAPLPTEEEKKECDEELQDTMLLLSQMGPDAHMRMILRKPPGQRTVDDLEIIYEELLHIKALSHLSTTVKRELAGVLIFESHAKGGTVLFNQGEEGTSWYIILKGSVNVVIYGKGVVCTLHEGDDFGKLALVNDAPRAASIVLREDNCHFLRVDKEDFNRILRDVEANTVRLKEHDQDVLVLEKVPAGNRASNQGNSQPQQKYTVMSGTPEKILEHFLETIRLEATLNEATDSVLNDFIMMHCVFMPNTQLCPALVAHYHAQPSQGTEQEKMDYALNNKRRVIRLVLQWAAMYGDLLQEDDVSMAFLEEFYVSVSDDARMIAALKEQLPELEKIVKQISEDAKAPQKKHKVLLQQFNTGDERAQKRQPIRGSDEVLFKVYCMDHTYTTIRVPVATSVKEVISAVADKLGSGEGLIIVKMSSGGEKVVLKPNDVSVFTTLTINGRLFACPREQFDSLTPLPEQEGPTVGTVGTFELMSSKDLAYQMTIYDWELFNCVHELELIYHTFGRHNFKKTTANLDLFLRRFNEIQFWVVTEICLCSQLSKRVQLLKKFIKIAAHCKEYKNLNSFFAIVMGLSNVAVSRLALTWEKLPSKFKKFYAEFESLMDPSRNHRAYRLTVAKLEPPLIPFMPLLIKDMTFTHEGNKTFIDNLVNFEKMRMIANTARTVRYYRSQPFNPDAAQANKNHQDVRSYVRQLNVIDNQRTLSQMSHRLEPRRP
EPAC2 ag – activates human EPAC2 exchange factor | actives 0.079% (n = 360,000) | AID 720711 | EPAC2 activation, biochemical qHTS; response scale: 100% = 6.5 mM cAMP response | Potency, µM (titrated, usually from 154 µM), hits mostly activators; further: nearly all actives have a fitted effect of over 50% in size
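Nucleotide exchange monitored as fluorescence drop when BODIPY-GDP leaves Rap1B. Reaction: 100 nM EPAC2, 250 nM RAP1B-BODIPY-GDP, 50 uM GDP, room temperature, kinetic read over 30 min. Activity expressed relative to 6.5 mM cAMP.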
EPAC1 antagonist – EPAC1 (human) antagonism. EPAC1 GEF assay, Rap1b-BODIPY-GDP exchange fluorescence. Potency, µM (highest dose often 115 µM), usual class: inhibitors. actives 0.14% (n = 360,000). AID 720709; further: nearly all actives have a fitted effect of over 50% in size
TRPML1 blocker – inhibitors of human TRPML1 channel; activity change, negative = inhibition, % (concentration not given with the values); actives 0.02% (n = 390,000); TRPML1-inducible cells, Ca2+ dye fluorescence, FDSS; hits give low values; inhibition of EC80 agonist-evoked calcium signal; Q9GZU1; in the data active means activity change below about -50%; inconclusive means between about -30% and that limit;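 further: stimulus is agonist 54-4 at its EC80 concentration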
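Calcium fluorescence in TRPML1-DL cells induced overnight with Tet: a 110 s read after compound pin addition, then a 110 s antagonist read after challenge with 54-4 at 4 uM final (EC80).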
Each line names hits and unclear results; the compound was inactive in the other large screens. The list is not random: actives were taken first. Their share in the collection is about 0.4%. Unless noted, the call rests on the fitted dose curve; in most records, active means well fitted curve in the direction sought with a large enough effect; inconclusive means small, poorly fitted or top-dose-only effect, or another doubt; inactive means no such curve, though single readings can be large; an effect the other way counts as inactive or inconclusive.

COc1cccc(NC(=O)CN(C)C(=O)CNC(=O)c2ccc(Oc3ccccc3)cc2)c1	EPAC1 agonist 63µM
O=C(CSc1ncccn1)Nc1ccc2c(c1)OCO2	none
CCCCCCCCCC[n+]1cccc2cc(Cl)ccc21	none (no result: EPAC1 agonist, EPAC2 antagonist, EPAC2 ag, EPAC1 antagonist, TRPML1 blocker)
CC(C)(C)NC(=O)NC(=O)CN1CCN(S(=O)(=O)c2ccc3c(c2)CCCC3)CC1	EPAC1 agonist 56µM
CCOc1cccc(CNc2ccc(O)cc2)c1OCc1ccccc1Cl	EPAC1 antagonist 28µM
COc1cccc(/C=C2\SC(N)=NC2=O)c1OS(=O)(=O)c1ccccc1	none
COCCCNC(=O)c1ccccc1Oc1ccccc1	none
CC(=O)N/C(=C/c1ccccc1)c1sc2ccccc2[n+]1CCCCI	none (no result: EPAC1 agonist, EPAC2 antagonist, EPAC2 ag, EPAC1 antagonist, TRPML1 blocker)
COc1ccc(/C=C2\SC(=S)NC2=O)cc1OS(=O)(=O)c1ccc(NC(C)=O)cc1	EPAC2 antagonist 50µM, EPAC1 antagonist inconclusive
CN1CCC/C1=C/C=C1\SC(=S)NC1=O	EPAC1 agonist 63µM, TRPML1 agonist 58, EPAC2 ag 112µM
Cc1[nH]n(-c2ncc(-c3ccc(Cl)cc3)s2)c(=O)c1C(c1ccc(Cl)cc1)C(C#N)C#N (configuration not stated)	EPAC1 antagonist 40µM
CC[N+](C)(C)c1ccc(/C=C/c2ccc3ccccc3n2)cc1	none (no result: EPAC1 agonist, EPAC2 antagonist, EPAC2 ag, EPAC1 antagonist, TRPML1 blocker)
Fc1ccccc1-c1ccc(-c2nc3ccc(Cl)cn3c2Nc2ccc(Cl)cc2)o1	none (no result: EPAC1 agonist, EPAC2 antagonist, EPAC2 ag, EPAC1 antagonist, TRPML1 blocker)
ON=C(c1ccccc1)c1ccc2c3c(cccc13)CC2	EPAC2 antagonist 14µM
COc1cc2nc(N3CCN(C)CC3)nc(NC(C)C)c2cc1OC	none (no result: EPAC1 agonist, EPAC2 antagonist, EPAC2 ag, EPAC1 antagonist, TRPML1 blocker)
Nc1ccc2c(S(=O)(=O)O)cccc2c1S(=O)(=O)O	EPAC2 antagonist 56µM
O=C(Nc1cccc(Cl)c1)N(Cc1nc2ccccc2c(=O)[nH]1)Cc1cccs1	EPAC1 agonist 89µM
C[n+]1c(/C=C/c2ccc(F)cc2)ccc2ccccc21	none (no result: EPAC1 agonist, EPAC2 antagonist, EPAC2 ag, EPAC1 antagonist, TRPML1 blocker)
Clc1ccc(/C=C/c2ccc3ccccc3n2)cc1Cl	none (no result: EPAC1 agonist, EPAC2 antagonist, EPAC2 ag, EPAC1 antagonist, TRPML1 blocker)
CCOC(=O)c1c(N2C(=O)Nc3cc(Cl)c(Cl)cc3N2O)sc2c1CCCCC2	EPAC1 antagonist 50µM
O=C(CCCn1nnc2ccccc2c1=O)N[C@H](C(=O)O)c1ccccc1	TRPML1 blocker -54
COc1ccccc1N1CCN(C2CCCCC2NS(=O)(=O)c2ccc(Cl)cc2)CC1 (configuration not stated)	none
O=C1NC(=S)SC1=Cc1ccc(Cl)cc1	EPAC2 antagonist 50µM, EPAC1 antagonist inconclusive
CN(C)c1ccc(/C=C/c2sc3ccccc3[n+]2Cc2ccccc2)cc1	none (no result: EPAC1 agonist, EPAC2 antagonist, EPAC2 ag, EPAC1 antagonist, TRPML1 blocker)
C=C[C@@H]1c2cc(C)ccc2N(S(=O)(=O)c2ccc(C)cc2)[C@H](c2ccc(C(C)(F)F)cc2)C1(C#N)C#N	TRPML1 agonist 51 (no result: EPAC1 agonist, EPAC2 antagonist, EPAC2 ag, EPAC1 antagonist, TRPML1 blocker)
Cc1cccc(N2CCN(c3nc4ccc(C)cc4n4cnnc34)CC2C)c1 (configuration not stated)	none (no result: EPAC1 agonist, EPAC2 antagonist, EPAC2 ag, EPAC1 antagonist)
Oc1c(Br)cc(Br)cc1CNc1cccc2cccnc12	EPAC2 antagonist 11µM
O=[N+]([O-])c1ccc(C=NNc2ccc(S(=O)(=O)O)cc2)cc1	EPAC2 antagonist 20µM
Cc1ccc(-n2cccc2/C=C2/C(=N)N3C(=NC2=O)SN=C3S(C)(=O)=O)cc1	EPAC1 antagonist inconclusive
CCOc1ccc(NC(=NCc2ccc3c(c2)OCO3)SC2CC(=O)N(c3ccc(C(=O)O)cc3)C2=O)cc1 (configuration not stated)	EPAC1 agonist inconclusive, EPAC1 antagonist 28µM
COc1ccccc1C(=O)NNC(=S)NC(=O)c1sc2ccccc2c1Cl	TRPML1 agonist inconclusive
O=C(Nc1ccccc1N1CCCCC1)c1cnccn1	EPAC2 antagonist 18µM
CCN(CC)c1nc(C=Cc2ccc(N(C)C)cc2)c2nccnc2n1	TRPML1 agonist 64
Cc1[nH]c2ccccc2c1/C=C/c1ccnc2ccccc12	none (no result: EPAC1 agonist, EPAC2 antagonist, EPAC2 ag, EPAC1 antagonist, TRPML1 blocker)
CC(C)N1CCc2c(sc(NC(=O)c3ccc(S(=O)(=O)N4CCOCC4)cc3)c2C#N)C1	EPAC2 ag 100µM
COc1cc(/C=C2/SC(=S)NC2=O)ccc1OS(=O)(=O)c1ccc(C)cc1	EPAC2 antagonist 40µM, EPAC1 antagonist 45µM
CN1C/C(=C\c2ccc(N3CCOCC3)cc2)C(=O)/C(=C/c2ccc(N3CCOCC3)cc2)C1	EPAC2 ag inconclusive
CCCN(C)CCCOc1cc2nc(N3CCCN(C)CC3)nc(NC3CCN(C)CC3)c2cc1OC	none (no result: EPAC1 agonist, EPAC2 antagonist, EPAC2 ag, EPAC1 antagonist, TRPML1 blocker)
O=C(NCCc1ccc(Cl)cc1)c1ccc2nc[nH]c2c1	none
Oc1cccc(C=Nc2cccc3ccccc23)c1O	EPAC1 antagonist 50µM
CCCCc1c(C(=O)O)cc(OC)cc1C(=O)O	none
Cc1ccc(S(=O)(=O)/N=C2/C=C(Sc3ncn[nH]3)C(=O)c3ccccc32)cc1	EPAC2 antagonist 20µM, EPAC1 antagonist 45µM
CC(=O)NC(c1ccco1)c1cc(Cl)c2cccnc2c1O (configuration not stated)	EPAC2 antagonist inconclusive (no result: TRPML1 agonist, TRPML1 blocker)
CC12CCC3(CC1CCC1OC12)OCCO3 (configuration not stated)	none
COc1cccc(/C=C2\SC(=S)NC2=O)c1OS(=O)(=O)c1ccc(NC(C)=O)cc1	EPAC1 antagonist 79µM
CCOc1cc(/C=C\c2[nH]c(=O)[nH]c(=O)c2[N+](=O)[O-])ccc1OC(C)CC (configuration not stated)	TRPML1 blocker -71
COc1ccccc1/C=C(/C(=O)OCC(=O)Nc1ccccc1C)c1ccccc1	none
Cn1c(Cc2cccs2)nnc1SCc1nc2ccccc2[nH]1	EPAC2 ag 10µM
C=C1[C@@H](O)CN(Cc2ccc(OC)cc2)S1(=O)=O	none (no result: EPAC1 agonist, EPAC2 antagonist, EPAC2 ag, EPAC1 antagonist, TRPML1 blocker)
CC(C)(C)CC(C)(C)N=C1Nc2ccc([N+](=O)[O-])cc2N[C@]12C[C@H]1CCCC(=O)N3CC[C@@H](C2)[C@@H]13	none (no result: EPAC1 agonist, EPAC2 antagonist, EPAC2 ag, EPAC1 antagonist, TRPML1 blocker)
COc1ccc(/C=C2\OC(=S)N(C)C2=O)cc1	none

Bioassay records (PubChem)
